99 compounds from PubChem BioAssay AID488975 (Johns Hopkins Ion Channel Center, 2010) can be followed below.

In all, about 310,000 compounds went through this assay and about 2,600 (0.84%) were called active.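 Rule for the calls: active = B-score over 3 SD under the library average, and starting fluorescence ratio not unusually high; inactive = the rest.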 The sample as a whole holds a higher share of actives than the screen did.

For this assay, the target named is High affinity choline transporter 1 (Homo sapiens) (UniProt Q9GZV3). In words: inhibits the human high affinity choline transporter (AID 488975).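 For B-score: choline stimulus applied at its EC90 after an EC20 pre-addition; B-score computed on integrated fluorescence ratio after choline addition.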 The following applies: CHT-expressing cells, membrane potential dye, choline response, at 10 µM; hits give low values.
Sequence of High affinity choline transporter 1 (Homo sapiens) (Q9GZV3 whole entry, looked up): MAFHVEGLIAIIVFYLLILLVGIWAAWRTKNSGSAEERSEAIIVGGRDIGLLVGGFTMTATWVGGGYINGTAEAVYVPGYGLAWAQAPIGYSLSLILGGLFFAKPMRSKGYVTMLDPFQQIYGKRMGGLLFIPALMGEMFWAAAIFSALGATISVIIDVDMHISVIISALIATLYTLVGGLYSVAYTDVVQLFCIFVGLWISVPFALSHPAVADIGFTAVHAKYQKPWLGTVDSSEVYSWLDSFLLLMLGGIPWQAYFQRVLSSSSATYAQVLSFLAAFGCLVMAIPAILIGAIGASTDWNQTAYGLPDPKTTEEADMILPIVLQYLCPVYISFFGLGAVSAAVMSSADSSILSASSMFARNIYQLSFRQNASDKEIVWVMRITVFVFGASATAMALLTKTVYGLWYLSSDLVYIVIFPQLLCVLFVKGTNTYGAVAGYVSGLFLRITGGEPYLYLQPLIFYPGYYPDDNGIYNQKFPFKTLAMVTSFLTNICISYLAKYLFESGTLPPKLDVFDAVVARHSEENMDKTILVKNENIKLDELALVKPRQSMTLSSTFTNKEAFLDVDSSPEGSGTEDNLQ
For `Brc1cnc2ccccc2c1N1CCCCC1`, the B-score result is “inactive”.

On to `C=CCNC(=O)C1CC2c3ccccc3C1c1ccccc12` (centres undefined), for which the B-score entry was “inactive”.

As to `CC(=O)c1ccc(Oc2cc(C)nc(-n3nc(C)cc3C)n2)cc1`, the B-score is -5.97 (active).

As to `COc1ccc(C(=O)c2c(C)oc3cc([N+](=O)[O-])c(O)c([N+](=O)[O-])c23)cc1`, the B-score result was “inactive”.

On to `COc1ccc(NS(=O)(=O)c2ccc(C)c(C(=O)N(C)Cc3ccc(OC)cc3OC)c2)cc1`, for which the B-score entry is “inactive”.

Regarding `CCNC(=O)CC1C(=O)N(c2ccc(F)cc2)C(=O)N1Cc1cccs1` (centres undefined), the B-score entry was “inactive”.

Regarding `COc1ccc(C(=O)NC2CC2)cc1OC1CCN(Cc2cnn(C)c2)CC1`, the B-score entry is “inactive”.

Consider `O=C(Nc1ccccc1C(=O)NCCCn1ccnc1)c1ccc(Cl)cc1Cl`, for which the B-score is -5.25 (active).

On to `COC(=O)C(C(=O)Nc1cccc(Cl)c1C)C1CCCC1` (centres undefined), for which the B-score was -5.46 (active).

Regarding `CCN(CC)CCn1c2c(c(SCC(=O)Nc3ccc(C(C)C)cc3)nc1=O)CCC2`, the B-score result is “inactive”.

Consider `Cc1ccn2c(=O)c(NC(=O)c3cccc4ccccc34)c(C)nc2c1`, for which the B-score entry is “inactive”.

With `O=C(CN1C(=O)NC2(CCCC2)C1=O)OCCOc1ccc(F)cc1`, the B-score entry is “inactive”.

For `CC1CCN(C(=O)CN(c2ccc(Oc3ccccc3)cc2)S(C)(=O)=O)CC1`, the B-score was -5.53 (active).

Regarding `CCc1ccc(OC(C)C(=O)Nc2ccc(S(=O)(=O)Nc3cc(C)on3)cc2)cc1` (centres undefined), the B-score result was “inactive”.

On to `CCCCCn1c(=O)[nH]c2cc(C(=O)NCCCN3CCCCC3C)ccc2c1=O` (centres undefined), for which the B-score is -6.4 (active).

On to `Cc1nc2sc3c(c2c(=O)n1NC(=O)CCl)CCCC3`, for which the B-score entry is “inactive”.

For `C/C(=N\Nc1ncc(Cl)cc1Cl)c1cccs1`, the B-score result is “inactive”.

Regarding `CN1C(=O)/C(=C/c2ccc(C(=O)NC3CCCC3)cc2)Oc2ccccc21`, the B-score result was “inactive”.

Take `COc1ccc(CNC(=O)c2ccc3oc(C(C)C)nc3c2)cc1`: the B-score entry is “inactive”.

For the compound `Cc1ccccc1-n1c(C)cc(/C=C2\NC(=O)NC2=O)c1C`, the B-score is -8.08 (active).

For the compound `O=C(NCC(c1ccco1)N1CCc2ccccc2C1)c1ccccc1Cl` (centres undefined), the B-score result is “inactive”.

As for `Cc1c(C(=O)OC(C)C)sc(NC(=O)c2cccnc2)c1C#N`, the B-score is -5.25 (active).

As for `S=C(Nc1cccc(Cl)c1)Nc1ccc2c(c1)OCCO2`, the B-score entry was “inactive”.

On to `COc1ccc(CCNC(=O)C(=O)NCC2OCCN2S(=O)(=O)c2cccs2)cc1OC` (centres undefined), for which the B-score entry is “inactive”.

As to `Cc1ccc(CNC(=O)c2cc(-c3ccccc3C)n(CC3CC(c4cccc([N+](=O)[O-])c4)=NO3)n2)cc1` (centres undefined), the B-score entry is “inactive”.

For `O=C(NCCCN1CCCC1=O)c1ccc(S(=O)(=O)Nc2ccccc2)cc1`, the B-score entry was “inactive”.

On to `Cn1cc([N+](=O)[O-])c(C(=O)Nc2cnn(Cc3ccc(F)cc3)c2)n1`, for which the B-score result is “inactive”.

As to `COc1ccc(/C=C2\SC(=O)N(CCC(=O)NC3CCS(=O)(=O)C3)C2=O)cc1` (centres undefined), the B-score entry was “inactive”.

As for `CCc1nc(C)cn1S(=O)(=O)c1cc([N+](=O)[O-])ccc1Cl`, the B-score is -5.38 (active).

Take `COc1ccc(N2C(=O)C(CC(=O)Nc3ccc(F)cc3)N(CCc3cccs3)C2=O)cc1` (centres undefined): the B-score entry was “inactive”.

Regarding `O=C(Nc1ncccc1O)c1ccc(C(=O)c2ccccc2)cc1`, the B-score result was “inactive”.

Turning to `COc1cccc(N2CC(NS(=O)(=O)c3ccc(Cl)cc3)CC2=O)c1` (centres undefined), the B-score result is “inactive”.

Consider `O=C(OCCOCn1cc(Br)c(=O)[nH]c1=O)c1ccccc1`, for which the B-score result was “inactive”.

Regarding `COc1ccc(NC(=O)CN(C)C(=O)c2cccc(S(=O)(=O)N3CCN(c4ccccc4)CC3)c2)cc1`, the B-score entry was “inactive”.

`Cc1ccc(NNC(=O)c2cccs2)cc1Cl`: the B-score is -4.98 (active).

Consider `Cc1ccc(S(=O)(=O)NCCC(=O)NC2CCN(Cc3ccccc3)CC2)cc1`, for which the B-score entry is “inactive”.

As for `O=C(c1ccncc1)N1CCN(S(=O)(=O)c2cc(C(F)(F)F)cc(C(F)(F)F)c2)CC1`, the B-score entry was “inactive”.

Regarding `Cc1cc(C)c(S(=O)(=O)N2CCCC2CNC(=O)c2ccc3c(c2)OCO3)c(C)c1` (centres undefined), the B-score entry was “inactive”.

For the compound `COc1ccc(C(=O)Nc2ccc(S(=O)(=O)Nc3onc(C)c3C)cc2)cc1OC`, the B-score entry was “inactive”.

As to `C#CCOCCOCCOCCNc1nc(N2CCN(C(=O)Cn3cc(CCCCN)nn3)CC2)nc(N2CCN(C(=O)[C@H](CCCCN)n3cc(CCC(=O)O)nn3)CC2)n1`, the B-score entry is “inactive”.

For `CC(OC(=O)CCCOc1ccccc1)C(=O)Nc1ccc(Cl)cn1` (centres undefined), the B-score entry was “inactive”.

Consider `CCc1cc2c(N3CCN(c4nnc(CC)s4)CC3)ncnc2s1`, for which the B-score was -7.24 (active).

Take `O=C(Nc1ccc(F)c(Cl)c1)C1CCN(S(=O)(=O)c2cccnc2)CC1`: the B-score was -5.54 (active).

As for `CCN(CC)Cc1c(C(=O)N/N=C/c2cccc(OCc3ccc(F)cc3)c2)nnn1-c1nonc1N`, the B-score was -5.26 (active).

As for `COc1ccc(C(=O)O)cc1S(=O)(=O)NCc1cccnc1`, the B-score entry was “inactive”.

With `O=S(=O)(Nc1ccccn1)c1cccc(S(=O)(=O)c2ccc(Cl)cc2)c1`, the B-score result was “inactive”.

Take `CCCCn1c(SCC(=O)NCC2CCCO2)nc2ccc(N3CCOCC3)cc2c1=O` (centres undefined): the B-score was -5.48 (active).

On to `CCC(C(=O)N1CCOCC1)n1c(C(=O)OC)cc2occc21` (centres undefined), for which the B-score is -6.51 (active).

As for `C=CCn1cnc2scc(-c3ccccc3)c2c1=O`, the B-score result was “inactive”.

Take `OCC[C@H]1C[C@@H](O)[C@H](O)[C@@]2(OCCc3ccccc32)O1`: the B-score entry was “inactive”.

Consider `O=C1/C(=C/c2ccc(F)cc2)SC(=S)N1NS(=O)(=O)c1ccccc1`, for which the B-score is -6.62 (active).

`COc1ccc(CCNC(=O)C(=O)NCC2CCCN2S(=O)(=O)c2cccs2)cc1OC` (centres undefined): the B-score result is “inactive”.

Regarding `CC(C)CN(C(=O)COC(=O)c1ccc(Cl)c(N)c1)c1c(N)n(Cc2ccccc2)c(=O)[nH]c1=O`, the B-score result is “inactive”.

On to `COc1ccc(CC2c3cc(OC)c(OC)cc3CC[N+]2(C)CCC(=O)OCCCCCOC(=O)CC[N+]2(C)CCc3cc(OC)c(OC)cc3C2Cc2ccc(OC)c(OC)c2)cc1OC` (centres undefined), for which the B-score result is “inactive”.

In the case of `CCN(CC)CCn1cnc2c1c(=O)[nH]c(=O)n2Cc1ccccc1`, the B-score result is “inactive”.

As to `CCN1C(=O)[C@H]2[C@@H](c3ccc(SC4CCCCC4)c(OC)c3)N[C@@](Cc3ccccc3)(C(=O)OC)[C@H]2C1=O`, the B-score result is “inactive”.

As to `COC(=O)c1cc2occc2n1Cc1nc(-c2ccccc2C)oc1C`, the B-score result was “inactive”.

In the case of `CCOC(=O)C(Cc1ccccc1)NC(=O)CCC(=O)c1ccc(OC)cc1` (centres undefined), the B-score entry was “inactive”.

As for `Cc1cccc(NC(=O)c2nc(S(=O)(=O)Cc3ccccc3)ncc2Cl)c1`, the B-score entry is “inactive”.

Consider `COc1ccccc1CCNC(=O)C(=O)NCCC1CCCCN1S(=O)(=O)c1cccs1` (centres undefined), for which the B-score result was “inactive”.

As for `COc1cc(C(=O)N(C)Cc2cccc(OC)c2OC)ccc1OCC(=O)Nc1cccc(C(F)(F)F)c1`, the B-score entry was “inactive”.

In the case of `COc1ccc(/C=C2/SC(=O)N(CCCCCC(=O)Nc3ccccc3C(=O)O)C2=S)cc1`, the B-score is -9.31 (active).

With `Cc1ccc(S(=O)(=O)N2CCOCC2)cc1C(=O)Nc1ccccc1N1CCCC1`, the B-score entry was “inactive”.

For `CCN(CC)c1ccc(/C=N/Nc2nc(C)cc(C)n2)c(O)c1`, the B-score entry was “inactive”.

With `CCOC(=O)C1(CCOC)CCN(Cc2cc3ccccc3s2)CC1`, the B-score entry is “inactive”.

Regarding `CCN1CN(Cc2ccccc2)CNC1=S`, the B-score entry was “inactive”.

For the compound `Cc1ccc(NC(=O)CN2CCc3ccccc3C2)cc1C`, the B-score result was “inactive”.

As for `O=C(NCCCc1ccccc1)C(=O)NCC1OCCN1S(=O)(=O)c1ccccc1` (centres undefined), the B-score entry was “inactive”.

`O=c1c2ccccc2nnn1CSc1nnnn1-c1ccccc1`: the B-score entry is “inactive”.

As for `O=C(Nc1ccccc1)c1ccco1`, the B-score result is “inactive”.

Consider `CCOCCCN(C)C1CCN(C(=O)c2oc3ccccc3c2NC(=O)COc2cccc(C)c2)CC1`, for which the B-score was -6.44 (active).

As to `COc1ccc(NC(=O)CN2C(=O)CSc3ccc(S(=O)(=O)N4CCC(C)CC4)cc32)cc1`, the B-score entry was “inactive”.

Consider `O=C(NCCC1CCCCN1S(=O)(=O)c1ccc(Cl)cc1)C(=O)NCc1ccco1` (centres undefined), for which the B-score result was “inactive”.

`Cc1cc(C)c(S(=O)(=O)NCC(c2ccc3c(c2)OCO3)N2CCOCC2)c(C)c1` (centres undefined): the B-score result is “inactive”.

In the case of `COc1ccc(NC(=O)c2sc(N3CCOCC3)nc2-c2ccccc2)c(OC)c1`, the B-score result was “inactive”.

Regarding `CC1CCN(c2ccc(-c3ccc(NC(=O)c4ccco4)cc3)nn2)CC1`, the B-score entry was “inactive”.

`CCCNC(=O)CCn1cc(-c2ccc(OC)cc2)nc1CCN`: the B-score result is “inactive”.

Take `O=C(Nc1ccccc1N1CCCC1)c1ccc(F)c(S(=O)(=O)N2CCOCC2)c1`: the B-score entry is “inactive”.

As for `COc1ccc(C(=O)NC(=S)NNC(=O)c2c(-c3ccccc3)noc2C)cc1`, the B-score entry is “inactive”.

Turning to `CCC(C)NC(=O)Cn1nc(C(F)(F)F)c2c1CCC2` (centres undefined), the B-score result is “inactive”.

With `CN(CC(=O)Nc1cccc(F)c1)C(=O)C1=COCCO1`, the B-score entry was “inactive”.

As to `Cc1noc(C)c1CSCC(=O)Nc1ccc(Br)cc1Cl`, the B-score result is “inactive”.

For the compound `Cc1oc2cc(Br)c(O)c(Br)c2c1C(=O)c1ccccc1`, the B-score result is “inactive”.

Turning to `COc1ccc(C(C#N)(CC(=O)O)c2cnccn2)cc1OC` (centres undefined), the B-score result was “inactive”.

As for `COc1ccc(Cl)cc1NC(=O)CN(C)C(=O)c1cc2ccccc2cc1OC`, the B-score result was “inactive”.

In the case of `Cc1ccc(C)c(-c2nnc(NC(=O)CS(=O)(=O)c3ccccc3)o2)c1`, the B-score entry was “inactive”.

Take `CC(Oc1ccc2ccccc2c1)C(=O)NNC(=S)NC(=O)c1ccco1` (centres undefined): the B-score was -5.21 (active).

Consider `Cc1ccc(C)c(OCCC(=O)Nc2cccc(S(=O)(=O)N3CCCC3)c2)c1`, for which the B-score result was “inactive”.

Regarding `COc1ccc2oc(C(=O)N(CC(C)C)C3CCS(=O)(=O)C3)c(C)c2c1` (centres undefined), the B-score result was “inactive”.

In the case of `COCCNc1nc(N)c([N+](=O)[O-])c(N2CCCCCC2)n1`, the B-score entry is “inactive”.

Take `N=c1oc2ccccc2cc1C(=O)NCc1ccccc1`: the B-score entry was “inactive”.

Regarding `COc1ccc(NC(=O)c2sc(N)nc2-c2ccccc2)cc1`, the B-score was -8.57 (active).

Turning to `Nc1nonc1-n1nnc(C(=O)N/N=C/c2ccccc2O)c1CN1CCCC1`, the B-score result is “inactive”.

In the case of `COc1cccc(CNC(=O)C(=O)NCCC2CCCCN2S(=O)(=O)c2ccc(C)cc2)c1` (centres undefined), the B-score entry is “inactive”.

`CCOc1ccccc1Nc1ccc(C(=O)O)cc1[N+](=O)[O-]`: the B-score result was “inactive”.

In the case of `Cc1c(Cl)cccc1NC(=O)NCc1ccc(C)n1C`, the B-score entry is “inactive”.

Take `Cc1ccc(-c2nn(-c3ccccc3)cc2/C=C/C(=O)Nc2cccc(S(N)(=O)=O)c2)cc1`: the B-score entry was “inactive”.

In the case of `Cc1cc(C(=O)OCC(=O)NCc2ccco2)c(C)n1-c1ccccc1`, the B-score is -10 (active).

Turning to `Cc1cc(C)c(-c2c(O)c3ccccc3n(C)c2=O)c(C)c1`, the B-score result was “inactive”.
